Results as given in the supplement of paper PMC7156485.

Experiments:
Settings in all cases: concentration: 10 µM; 24 h
HCC1569 [1] = assay: cell number relative to DMSO (% of DMSO); higher = more cells (less growth inhibition / toxicity)
Summary of the method: (§1)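 Using 384-well plates with 800 cells per well in RPMI plus 10% FBS, HCC1569 and TDF cells were exposed to compounds at 10 µM, in triplicate, for 24 h at 37 °C. Imaging of six fields per well at ×10 followed H1.0 and DAPI staining. The reported quantity, H1.0 nuclear intensity or cell number, is a median of replicates given as percent of the plate control, and HCC1569 values were smoothed for positional effects.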

TDF [2] = assay: as above
Summary of the method: as §1

TDF [3] = assay: H1.0 immunofluorescence intensity relative to DMSO (% of DMSO); higher = stronger H1.0 induction, active = 120 or more
Summary of the method: as §1

HCC1569 [4] = assay: H1.0 immunofluorescence intensity relative to DMSO (% of DMSO); higher = stronger H1.0 induction, active = 140 or more
Summary of the method: as §1
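Wherever H1.0 immunofluorescence intensity relative to DMSO is given: TDF is a line of transformed human dermal fibroblasts of mesenchymal origin.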
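Wherever cell number relative to DMSO is given: TDF denotes transformed human dermal fibroblasts of mesenchymal origin.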

SMILES	cell number (HCC1569 [1])	cell number (TDF [2])	H1.0 immunofluorescence intensity (TDF [3])	H1.0 immunofluorescence intensity (HCC1569 [4])
CCC(C)C=C(C)C=CC1=CC2=C(Cl)C(=O)C(C)(OC(C)=O)C(=O)C2=CO1 (stereo not given) [Sclerotiorin]	97.9	96.1	95.7 (inactive)	95.1 (inactive)
CC1C2Cc3ccc(O)cc3C1(C)CCN2CC1CC1 (single isomer, unassigned; (+)) [(+)-Cyclazocine]	102	92.2	96.9 (inactive)	86.8 (inactive)
CCCCc1ccc(C(=O)O)nc1 [Fusaric acid]	105	110	90.2 (inactive)	88.6 (inactive)
Cl.NCC(O)c1cc(O)c(O)cc1F (stereo not given) [6-Fluoronorepinephrine hydrochloride]	99.2	111	89.4 (inactive)	83.2 (inactive)
C=CCN1CC(C(=O)N(CCCN(C)C)C(=O)NCC)CC2c3cccc4[nH]cc(c34)CC21 (stereo not given) [Cabergoline]	109	102	96.1 (inactive)	102 (inactive)
COc1cc(C(=O)OC2CC3CCC(C2)N3C)ccc1O (stereo not given) [Fillalbin]	101	93.9	98.2 (inactive)	94.5 (inactive)
CN(C)C(=O)Oc1cc(OC(=O)N(C)C)cc(C(O)CNC(C)(C)C)c1 (stereo not given) [Bambuterol]	101	112	93.5 (inactive)	106 (inactive)
CC12CCC3C(CC=C4CC(O)CCC43C)C1CCC2=O (stereo not given) [Dehydroepiandrosterone]	105	107	99.7 (inactive)	93.6 (inactive)
CN1CC(CNC(=O)OCc2ccccc2)CC2c3cccc4c3c(cn4C)CC21 (stereo not given) [Metergoline]	97.2	105	118 (inactive)	120 (inactive)
CC[NH+](CC)CC.Nc1ncnc2c1ncn2C1OC2COP([O-])(=S)OC2C1O (stereo not given) [Rp-cAMPS triethylamine]	103	113	86 (inactive)	88.3 (inactive)
Br.NCc1cc(=O)[nH]o1 [Muscimol hydrobromide]	103	119	89.5 (inactive)	91 (inactive)
CCCCCCC(C)(C)c1ccc(C2CC(O)CCC2CCCO)c(O)c1 (stereo not given)	99.3	109	91.7 (inactive)	93 (inactive)
CNC(=O)Oc1ccc2c(c1)C1(C)CCN(C)C1N2C.CNC(=O)Oc1ccc2c(c1)C1(C)CCN(C)C1N2C.O=S(=O)(O)O (stereo not given) [Physostigmine sulfate]	97.1	102	90.4 (inactive)	106 (inactive)
CN1CCc2cccc(Cl)c2CC1.Cl	103	98.7	96.2 (inactive)	86.7 (inactive)
CC(C)C1(NC(=O)C2CC3c4cccc5[nH]cc(c45)CC3N(C)C2)OC2(O)C3CCCN3C(=O)C(Cc3ccccc3)N2C1=O.CS(=O)(=O)O (stereo not given) [Dihydroergocristine mesylate]	100	110	91.4 (inactive)	88.3 (inactive)
COc1cc2c(cc1OC)[C@H]1CC(=O)[C@H](CC(C)C)CN1CC2	106	102	88 (inactive)	96.4 (inactive)
CCCCCC=CCC(C=CC=CCC=CCCCC(=O)O)OO (stereo not given)	102	101	102 (inactive)	99.8 (inactive)
CC(CCc1ccccc1)NC(C)C(O)c1ccc(O)cc1.Cl (stereo not given) [Nylidrin hydrochloride]	102	109	92.4 (inactive)	96.5 (inactive)
O=C(O)C(=O)c1cn(Cc2ccccc2)c2ccc(-c3ccc(OC(F)(F)F)cc3)cc12	99.9	106	94 (inactive)	99.4 (inactive)
CP(=O)(O)CCCN.Cl	102	98.3	92.5 (inactive)	107 (inactive)
NC(C(=O)O)c1cc(=O)[nH]o1 (racemic)	104	103	92.2 (inactive)	92.6 (inactive)
CCN1CC2(COC)C(O)CC(OC)C34C5CC6(O)C(OC)C(O)C(OC(C)=O)(C5C6OC(=O)c5ccccc5)C(C(OC)C23)C14 (stereo not given) [Aconitine]	99.9	97.3	96.5 (inactive)	94.5 (inactive)
CCCCCCCCCCCCCCC(Br)C(=O)O (stereo not given) [2-bromohexadecanoic acid]	109	107	91.6 (inactive)	94.5 (inactive)
Cl.O=C(N[C@H]1CN2CCC1CC2)c1c[nH]c2ccsc2c1=O	106	94.7	98.3 (inactive)	107 (inactive)
CCCCCCCCCCCCCC(=O)OC1C(C)C2(O)C(C=C(CO)CC3(O)C(=O)C(C)=CC32)C2C(C)(C)C12OC(C)=O (stereo not drawn) [4alpha-Phorbol-12-myristate-13-acetate]	98.4	111	95.6 (inactive)	108 (inactive)
